Data reported in PubChem BioAssay AID493169 (National Center for Advancing Translational Sciences (NCATS), 2011).
Inconclusive results are not listed. Values without a mark were called inactive. Calls of active or inactive are those of the source. Calls come from the whole dose curve; as a rule, active = well fitted inhibition curve with a large enough effect; inconclusive = small, poorly fitted or top-dose-only effect; inactive = flat fitted curve, though single readings scatter.

Assay: CHOP2 Reporter Counterscreen Assay for Inhibitors of Ubiquitin-specific Protease USP2a;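 note: activated enterokinase alone at 50 pM in a cell-free format rather than USP2a or CHOP2; nearly all actives have a fitted effect of over 55% in size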
Conditions: purified enterokinase, fluorogenic substrate, 485/531 nm; series mostly up to 38.3 µM; activity change, negative = inhibition: at the top concentration
In short: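 Fluorescence (485/531 nm) read 10 min after adding 25nM reporter substrate to 50 pM activated EK preincubated 30 min RT with compound; Tris pH 8.0/CaCl2/CHAPS buffer. Data normalized to buffer-alone inhibition; concentration-response curves fitted.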
% is set by controls: 0 for no effect and ±100 for the full control effect; potency is the fitted concentration of half-maximal effect.

Row | SMILES | activity change, negative = inhibition | Potency
1 | Cc1ccc(S(=O)(=O)Nc2ccc(N3CCOCC3)cc2)cc1 | 1.6% | 
2 | CC(C)CC(=O)NC(=S)Nc1nc(-c2ccc(Cl)cc2)cs1 | 2.17% | 
3 | O=C(CSc1ncccc1-c1nc2ccccc2[nH]1)Nc1ccc2c(c1)OCCO2 | 5.88% | 
4 | C=C(C)COc1ccc(-c2[nH]ncc2Oc2ccccc2OCC)c(O)c1 | 4.58% | 
5 | CCOC(=O)Nc1nnc(CCc2ccccc2)s1 | -3.27% | 
6 | C#CCOCCOCCOCCNc1nc(N2CCN(C(=O)CCCCCCCCCCNC(=O)[C@@H](CCC(=O)O)n3cc(CCCCCN)nn3)CC2)nc(N2CCN(C(=O)CCCCCCCCCCNC(=O)[C@H](CCCCN)n3cc(C[C@@H](C)CC)nn3)CC2)n1 |  | 5.62 µM (active)
7 | Cc1ccc(C(=O)N/C(=C/c2ccco2)C(=O)Nc2cccc(C(=O)O)c2)cc1 |  | 10 µM (active)
8 | Cn1c(C(=O)NCCCN2CCN(c3ccccc3F)CC2)cc2c(=O)n(C)c3ccccc3c21 | 2.44% | 
9 | CNc1nc(OCCNC(=O)Nc2ccccc2)nc(N2CCOCC2)n1 | 2.14% | 
10 | NS(=O)(=O)c1ccc(N=Nc2c(O)c(C(=O)O)cc3ccccc23)cc1 |  | 11.2 µM (active)
11 | Cc1cc(C(=O)OCC(=O)c2cccc([N+](=O)[O-])c2)c2cccc(C)c2n1 | 0.46% | 
12 | CNc1cccccc1=S | -3.13% | 
13 | O=C(CSc1nnc(SCc2ccccc2)s1)N/N=C/c1c[nH]c2ccccc12 | -4.05% | 
14 | CCOc1ccc2[nH]c(=O)c(CN(Cc3cccs3)Cc3nnnn3C(C)(C)CC)cc2c1 | -1.12% | 
15 | O=C(N/N=C1\CC(c2ccccc2)Oc2ccccc21)c1ccc(O)cc1 (stereo not given) | 4.04% | 
16 | COc1ccc(CCNC(=O)Cc2cc(=O)[nH]c(=O)[nH]2)cc1OC | -0.65% | 
17 | CCOC(=O)C1CCN(CC(O)COc2ccc(C(C)(C)C)cc2)CC1 (stereo not given) | 1.27% | 
18 | O=C(Nc1ccc2nc(-c3ccco3)c(-c3ccco3)nc2c1)N1CCN(c2ccccn2)CC1 |  | 2.82 µM (active)
19 | Cc1ccc2[nH]c(C)c(CCNC(=O)c3cc4cc([N+](=O)[O-])ccc4oc3=O)c2c1 | -5.03% | 
20 | CSCC[C@H](NC(=O)C1CCN(S(=O)(=O)c2ccc(C)cc2)CC1)C(=O)NCc1ccco1 | -11.1% | 

Row | SMILES | activity change, negative = inhibition | Potency
21 | O=C(CN1C(=O)/C(=C2\SC(=S)N(CCS(=O)(=O)O)C2=O)c2ccccc21)Nc1cccc(Br)c1 |  | 12.6 µM (active)
22 | COc1ccc(NC(=O)CSc2nc(O)cc(=O)n2-c2ccc(OC)cc2)cc1 | -6.78% | 
23 | CCOc1ccc(Cn2nnc(C(=O)NCc3ccccc3)c2N)cc1 | 0.856% | 
24 | O=C1CS/C(=C/C(=O)c2ccccc2)N1 | 0.0345% | 
25 | CCNc1sc(C(=O)c2cccs2)c(N)c1-c1nc2ccccc2s1 | 2.16% | 
26 | Cn1c2ccccc2c2nnc(SC3CCOC3=O)nc21 (stereo not given) | 3.41% | 
27 | CCOc1ccc2[nH]c(=O)c(CN(Cc3nnnn3Cc3ccco3)C3CCCCC3)cc2c1 | -8.56% | 
28 | O/N=C/c1ccccc1OCc1ccccc1F | 0.904% | 
29 | CC1CCN(c2ccc3c(c2)S(=O)(=O)c2cccc(C(=O)NC4CC4)c2C3=O)CC1 | 8.41% | 
30 | O=S(=O)(c1cc(Cl)ccc1Cl)N1CCNCC1 | 2.64% | 
31 | Nc1c(C(=O)Nc2ccc3c(c2)OCCO3)nnn1CCc1ccccc1 | -1.84% | 
32 | Cc1ccc(NC(=O)CN2C(=O)N/C(=C/c3ccco3)C2=O)cc1 |  | 5.01 µM (active)
33 | Cc1cccc(N2CCN(C(=O)CCc3nc4ccccc4[nH]3)CC2C)c1 (stereo not given) | 4.52% | 
34 | CCCOC(=O)CCCCC1SCC(NC(=O)OC)C1NC(=O)OC (stereo not given) | 15.4% | 
35 | C#CCOCCOCCOCCNc1nc(N2CCN(C(=O)CCCCCCCCCCNC(=O)[C@H]([C@@H](C)CC)n3cc(CCCCCN)nn3)CC2)nc(N2CCN(C(=O)CCCCCCCCCCNC(=O)[C@H]([C@@H](C)CC)n3cc(CCCCN=C(N)N)nn3)CC2)n1 |  | 2.24 µM (active)
36 | COc1ccc(CC(=O)c2ccccc2C(=O)O)cc1 | 5.34% | 
37 | C=CC[C@H](CC(=O)N[C@H](CO)Cc1ccccc1)C(=O)N[C@@H](COC(=O)[C@@H](CC=C)CC(=O)OC(C)(C)C)Cc1c[nH]c2ccccc12 | 0.391% | 
38 | O=C(NC1CCCC1)C1C2C=CC(C2)C1C(=O)N1CCOCC1 (stereo not given) | 4.28% | 
39 | CCc1sc(/C=C(/C#N)C(N)=S)cc1[N+](=O)[O-] | -6.11% | 
40 | COc1ccc(C(=O)OCC(=O)c2c[nH]c3ccccc23)c(OC)c1 | -3.08% | 
